# In PubChem BioAssay AID1159580 (chemical genetic matrix, 2015):
# Out of some 5,500 compounds screened, about 2,000 (36%) were called active. Not shown: some 18% with an inconclusive outcome. Some of the results follow. A number with no mark means an inactive call. Rule as the data show it: active = normalized growth mostly below about 0.91 (no sharp cut-off); inconclusive = no clear call, values can overlap the other calls; inactive = mostly above about 0.92.
# Assay: chemical genetic growth profiling, strain panel (AID 1159580);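 also: tested at 20 µM; growth read once vehicle control cultures reached saturation at 30 °C; 1 = growth at the plate median or of vehicle wells; lower values mean less growth of the strain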
# Details: S. cerevisiae deletion strains, growth OD
# [1] = locus YAR019C, strain CDC15, active compounds read low
# [2] = locus YBL105C, strain PKC1, active compounds read low
# [3] = locus YBR135W, strain CKS1, active compounds read low
# [4] = locus YBR136W, strain MEC1, active compounds read low
# [5] = locus YBR160W, strain CDC28, active compounds read low
# [6] = locus YDL017W, strain CDC7, active compounds read low
# [7] = locus YDL028C, strain MPS1, active compounds read low
# [8] = locus YDL101C, strain DUN1, active compounds read low
# [9] = locus YDL108W, strain KIN28, active compounds read low
# [10] = locus YDL132W, strain cdc53, active compounds read low
# [11] = locus YDL214C, strain PRR2, active compounds read low
# [12] = locus YDR052C, strain DBF4, active compounds read low
# [13] = locus YDR054C, strain cdc34, active compounds read low
# [14] = locus YDR226W, strain ADK1, active compounds read low
# [15] = locus YDR477W, strain SNF1, active compounds read low
# [16] = locus YER123W, strain YCK3, active compounds read low
# [17] = locus YER133W, strain GLC7, active compounds read low
# [18] = locus YFL009W, strain cdc4, active compounds read low
# [19] = locus YFL029C, strain CAK1, active compounds read low
# [20] = locus YFR003C, strain YPI1, active compounds read low
# [21] = locus YFR019W, strain FAB1, active compounds read low
# [22] = locus YFR028C, strain CDC14, active compounds read low
# [23] = locus YGR040W, strain KSS1, active compounds read low
# [24] = locus YGR052W, strain FMP48, active compounds read low
# [25] = locus YGR092W, strain DBF2, active compounds read low
# [26] = locus YHR030C, strain SLT2, active compounds read low
# [27] = locus YHR079C, strain IRE1, active compounds read low
# [28] = locus YHR082C, strain KSP1, active compounds read low
# [29] = locus YHR205W, strain SCH9, active compounds read low
# [30] = locus YIL147C, strain SLN1, active compounds read low
# [31] = locus YJL095W, strain BCK1, active compounds read low
# [32] = locus YJL128C, strain PBS2, active compounds read low
# [33] = locus YJL157C, strain FAR1, active compounds read low
# [34] = locus YJR016C, strain ILV3, active compounds read low
# [35] = locus YJR066W, strain TOR1 (second series), active compounds read low
# [36] = locus YJR066W, strain TOR1, active compounds read low
# [37] = locus YKL048C, strain ELM1, active compounds read low
# [38] = locus YKL067W, strain YNK1, active compounds read low
# [39] = locus YKL101W, strain HSL1, active compounds read low
# [40] = locus YKL193C, strain SDS22, active compounds read low
# [41] = locus YKL203C, strain TOR2, active compounds read low
# [42] = locus YLR113W, strain HOG1, active compounds read low
# [43] = locus YLR133W, strain CKI1, active compounds read low
# [44] = locus YLR403W, strain SFP1, active compounds read low
# [45] = locus YML070W, strain DAK1, active compounds read low
# [46] = locus YMR001C, strain CDC5, active compounds read low
# [47] = locus YMR205C, strain PFK2 (second series), active compounds read low
# [48] = locus YMR277W, strain FCP1, active compounds read low
# [49] = locus YNL006W, strain LST8, active compounds read low
# [50] = locus YNL020C, strain ARK1, active compounds read low
# [51] = locus YNL161W, strain CBK1, active compounds read low
# [52] = locus YNL183C, strain NPR1, active compounds read low
# [53] = locus YNL207W, strain RIO2, active compounds read low
# [54] = locus YNL222W, strain SSU72, active compounds read low
# [55] = locus YNL307C, strain MCK1 (second series), active compounds read low
# [56] = locus YOL078W, strain AVO1, active compounds read low
# [57] = locus YOL136C, strain PFK27, active compounds read low
# [58] = locus YOR061W, strain CKA2, active compounds read low
# [59] = locus YOR119C, strain RIO1, active compounds read low
# [60] = locus YOR231W, strain MKK1, active compounds read low
# [61] = locus YOR329C, strain SCD5, active compounds read low
# [62] = locus YPL031C, strain PHO85, active compounds read low
# [63] = locus YPL153C, strain RAD53, active compounds read low
# [64] = locus YPL204W, strain HRR25, active compounds read low
# [65] = locus YPL209C, strain IPL1, active compounds read low
# [66] = locus YPL256C, strain CLN2, active compounds read low
# [67] = locus YPR025C, strain CCL1, active compounds read low
# [68] = locus YPR106W, strain ISR1, active compounds read low
# [69] = locus YPR111W, strain DBF20, active compounds read low
# [70] = strain NNK1, active compounds read low
# [71] = strain TSCII, active compounds read low
# [72] = locus YAL013W, strain DEP1, active compounds read low
# [73] = locus YBR229C, strain ROT2, active compounds read low
# [74] = locus YDR150W, strain NUM1, active compounds read low
# [75] = locus YEL061C, strain CIN8, active compounds read low
# [76] = locus YGR078C, strain PAC10, active compounds read low
# [77] = locus YHR087W, strain rtc3, active compounds read low
# [78] = locus YJR043C, strain POL32, active compounds read low
# [79] = locus YJR075W, strain HOC1, active compounds read low
# [80] = locus YLR039C, strain RIC1, active compounds read low
# [81] = locus YLR058C, strain SHM2 (second series), active compounds read low
# [82] = locus YLR085C, strain ARP6, active compounds read low
# [83] = locus YLR262C, strain YPT6, active compounds read low
# [84] = locus YML094W, strain GIM5, active compounds read low
# [85] = locus YMR219W, strain ESC1, active compounds read low
# [86] = locus YMR263W, strain SAP30, active compounds read low
# [87] = locus YMR307W, strain GAS1, active compounds read low
# [88] = locus YNL153C, strain GIM3, active compounds read low
# [89] = locus YNL298W, strain CLA4 (second series), active compounds read low
# [90] = locus YNL322C, strain KRE1, active compounds read low
# [91] = locus YNR030W, strain Alg12, active compounds read low
# [92] = locus YOL006C, strain TOP1, active compounds read low
# [93] = locus YPL055C, strain LGE1, active compounds read low
# [94] = locus YPL241C, strain CIN2, active compounds read low
# [95] = locus YPR135W, strain CTF4, active compounds read low
compound,measurement,setting,value
Cc1c2c(=O)[nH]ncc2c(-c2ccccc2)n1-c1ccc([N+](=O)[O-])cc1,normalized growth,[1],0.99
same,normalized growth,[2],0.999
same,normalized growth,[3],0.998
same,normalized growth,[4],0.993
same,normalized growth,[5],0.99
same,normalized growth,[6],0.999
same,normalized growth,[7],0.987
same,normalized growth,[8],0.991
same,normalized growth,[9],0.989
same,normalized growth,[10],0.991
same,normalized growth,[11],0.953
same,normalized growth,[12],1
same,normalized growth,[13],1
same,normalized growth,[14],0.991
same,normalized growth,[15],0.925
same,normalized growth,[16],0.958
same,normalized growth,[17],0.946
same,normalized growth,[18],0.975
same,normalized growth,[19],0.977
same,normalized growth,[20],0.99
same,normalized growth,[21],0.95
same,normalized growth,[22],0.978
same,normalized growth,[23],0.939
same,normalized growth,[24],1.01
same,normalized growth,[25],1
same,normalized growth,[26],0.812 (active)
same,normalized growth,[27],0.994
same,normalized growth,[28],1.01
same,normalized growth,[29],0.937
same,normalized growth,[30],0.993
same,normalized growth,[31],0.903
same,normalized growth,[32],0.988
same,normalized growth,[33],0.971
same,normalized growth,[34],0.986
same,normalized growth,[35],0.928
same,normalized growth,[36],0.954
same,normalized growth,[37],0.94
same,normalized growth,[38],0.935
same,normalized growth,[39],0.968
same,normalized growth,[40],0.996
same,normalized growth,[41],1.03
same,normalized growth,[42],0.871
same,normalized growth,[43],0.975
same,normalized growth,[44],0.963
same,normalized growth,[45],0.93
same,normalized growth,[46],0.989
same,normalized growth,[47],0.956
same,normalized growth,[48],0.979
same,normalized growth,[49],0.983
same,normalized growth,[50],0.975
same,normalized growth,[51],0.998
same,normalized growth,[52],1.03
same,normalized growth,[53],1
same,normalized growth,[54],0.98
same,normalized growth,[55],0.949
same,normalized growth,[56],0.995
same,normalized growth,[57],0.938
same,normalized growth,[58],0.955
same,normalized growth,[59],0.975
same,normalized growth,[60],0.936
same,normalized growth,[61],0.993
same,normalized growth,[62],0.941
same,normalized growth,[63],0.939
same,normalized growth,[64],0.933
same,normalized growth,[65],1
same,normalized growth,[66],0.931
same,normalized growth,[67],0.988
same,normalized growth,[68],1.01
same,normalized growth,[69],1
same,normalized growth,[70],1.01
same,normalized growth,[71],0.987
COc1ccc(NS(=O)(=O)c2c(C)noc2C)cc1,normalized growth,[72],1.03
same,normalized growth,[73],1.02
same,normalized growth,"locus YCL061C, strain MRC1, active compounds read low",1
same,normalized growth,[8],1.02
same,normalized growth,[74],0.995
same,normalized growth,[75],1.03
same,normalized growth,[76],1.04
same,normalized growth,[26],1.06
same,normalized growth,[77],1.02
same,normalized growth,[78],0.995
same,normalized growth,[79],1.02
same,normalized growth,"locus YKL190W, strain CNB1, active compounds read low",1
same,normalized growth,[80],1.02
same,normalized growth,[81],1
same,normalized growth,[82],1.02
same,normalized growth,[83],1.01
same,normalized growth,[84],1.07
same,normalized growth,[85],0.996
same,normalized growth,[86],0.993
same,normalized growth,[87],0.941
same,normalized growth,[88],1.02
same,normalized growth,[89],1.02
same,normalized growth,[90],1.01
same,normalized growth,[91],1.04
same,normalized growth,[92],1.03
same,normalized growth,[93],1.06
same,normalized growth,[94],0.911
same,normalized growth,[95],1.02
Cc1nn(Cc2ccc(C(=O)Sc3ccc(C(F)(F)F)cn3)o2)c(C)c1Br,normalized growth,[1],0.965
same,normalized growth,[2],0.966
same,normalized growth,[3],0.955
same,normalized growth,[4],0.971
same,normalized growth,[5],0.967
same,normalized growth,[6],0.969
same,normalized growth,[7],0.969
same,normalized growth,[8],0.963
same,normalized growth,[9],0.961
same,normalized growth,[10],0.952
same,normalized growth,[11],0.882
same,normalized growth,[12],0.97
same,normalized growth,[13],0.953
same,normalized growth,[14],0.955
same,normalized growth,[15],0.834
same,normalized growth,[16],0.878
same,normalized growth,[17],0.898
same,normalized growth,[18],0.957
same,normalized growth,[19],0.962
same,normalized growth,[20],0.968
same,normalized growth,[21],0.932
same,normalized growth,[22],0.963
same,normalized growth,[23],0.81
same,normalized growth,[24],0.871
same,normalized growth,[25],0.855
same,normalized growth,[26],0.615 (active)
same,normalized growth,[27],0.858
same,normalized growth,[28],0.763
same,normalized growth,[29],0.566 (active)
same,normalized growth,[30],0.969
same,normalized growth,[31],0.827
same,normalized growth,[32],0.871
same,normalized growth,[33],0.911
same,normalized growth,[34],0.955
same,normalized growth,[35],0.885
same,normalized growth,[36],0.76
same,normalized growth,[37],0.896
same,normalized growth,[38],0.898
same,normalized growth,[39],0.861
same,normalized growth,[40],0.956
same,normalized growth,[41],0.892
same,normalized growth,[42],0.677 (active)
same,normalized growth,[43],0.871
same,normalized growth,[44],0.722
same,normalized growth,[45],0.894
same,normalized growth,[46],0.958
same,normalized growth,[47],0.881
same,normalized growth,[48],0.963
same,normalized growth,[49],0.972
same,normalized growth,[50],0.882
same,normalized growth,[51],0.965
same,normalized growth,[52],0.777
same,normalized growth,[53],0.953
same,normalized growth,[54],0.963
same,normalized growth,[55],0.781
same,normalized growth,[56],0.961
same,normalized growth,[57],0.872
same,normalized growth,[58],0.816
same,normalized growth,[59],0.879
same,normalized growth,[60],0.847
same,normalized growth,[61],0.978
same,normalized growth,[62],0.867
same,normalized growth,[63],0.934
same,normalized growth,[64],0.925
same,normalized growth,[65],0.974
same,normalized growth,[66],0.799 (active)
same,normalized growth,[67],0.965
same,normalized growth,[68],0.958
same,normalized growth,[69],0.93
same,normalized growth,[70],0.928
same,normalized growth,[71],0.961
CCn1nc(C)c(Br)c1-c1nc(-c2ccc(C(F)(F)F)cc2)no1,normalized growth,[72],1
same,normalized growth,[73],0.999
same,normalized growth,[8],1.02
same,normalized growth,[74],0.902
same,normalized growth,[75],1.01
same,normalized growth,[76],1.01
same,normalized growth,[26],1.08
same,normalized growth,[77],1
same,normalized growth,[78],1.01
same,normalized growth,[79],1
same,normalized growth,[80],0.982
same,normalized growth,[81],1.01
same,normalized growth,[82],1.14
same,normalized growth,[83],1.03
same,normalized growth,[84],1.03
same,normalized growth,[85],0.999
same,normalized growth,[86],1.02
same,normalized growth,[87],1.15
same,normalized growth,[88],0.985
same,normalized growth,[89],1.04
same,normalized growth,[90],1.01
same,normalized growth,[91],1.02
same,normalized growth,[92],1.14
same,normalized growth,[93],0.914
same,normalized growth,[94],0.981
same,normalized growth,[95],1.02
